Laboratory results taken from the supplement of paper PMC3334620.
Over roughly 33,000 sequences, “E-score (-0.5 to 0.5)” has its median near -0.011; the highest 2% begin near 0.28. For the sample, the highest values were picked, then their nearest neighbours and some sequences at random.

Target: T1, Gcr1 (UniProt P07261)
T1 sequence: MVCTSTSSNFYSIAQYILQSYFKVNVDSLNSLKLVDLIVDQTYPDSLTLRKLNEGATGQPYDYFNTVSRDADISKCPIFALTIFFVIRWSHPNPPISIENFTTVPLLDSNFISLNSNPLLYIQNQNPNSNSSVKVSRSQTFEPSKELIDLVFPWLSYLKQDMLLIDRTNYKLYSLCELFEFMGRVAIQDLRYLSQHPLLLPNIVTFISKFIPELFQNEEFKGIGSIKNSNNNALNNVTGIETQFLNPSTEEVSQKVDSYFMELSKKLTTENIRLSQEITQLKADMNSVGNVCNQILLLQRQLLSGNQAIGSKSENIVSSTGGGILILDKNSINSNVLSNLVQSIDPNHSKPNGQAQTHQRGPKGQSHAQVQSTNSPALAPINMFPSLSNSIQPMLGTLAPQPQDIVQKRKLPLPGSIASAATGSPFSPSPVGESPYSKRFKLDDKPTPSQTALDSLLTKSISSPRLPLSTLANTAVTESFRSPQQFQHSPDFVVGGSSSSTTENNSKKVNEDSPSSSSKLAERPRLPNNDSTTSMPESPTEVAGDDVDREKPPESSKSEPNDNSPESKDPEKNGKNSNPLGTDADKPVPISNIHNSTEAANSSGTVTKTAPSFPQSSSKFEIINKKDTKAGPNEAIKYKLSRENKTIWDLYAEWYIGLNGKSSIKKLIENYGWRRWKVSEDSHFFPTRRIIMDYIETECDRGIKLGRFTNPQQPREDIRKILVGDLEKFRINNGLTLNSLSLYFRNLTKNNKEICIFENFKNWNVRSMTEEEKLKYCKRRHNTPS
Assay: PBM E-score (8-mer binding enrichment) (E-score (-0.5 to 0.5)); higher = stronger / more preferred TF binding
Settings: protein concentration: 100 nM; construct: GST-full length
Procedure: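 Universal 'all 10-mer' protein binding microarrays (Agilent AMADID 015681) probed with GST-tagged S. cerevisiae TFs (full-length or DBD) made by in vitro transcription/translation (PURExpress), about 100-200 nM. Bound TF was detected with fluorescent anti-GST. Each ungapped 8-mer (which stands for itself and its reverse complement) is scored by the PBM enrichment score (E-score), a modified Wilcoxon-Mann-Whitney statistic from -0.5 to +0.5, computed with the Universal PBM Analysis Suite. Scale: above 0.35 generally sequence-specific binding.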

Sequence | PBM E-score
CGATGCCA | 0.156
GACAAACA | -0.0622
AGCGCCTA | 0.164
ACTCAACA | 0.122
AAGCAGGT | 0.161
GAGAAGCC | 0.395
GGCGCCGA | 0.286
CGCGCATC | 0.252
GAACTGGA | 0.303
ACCTCCAT | -0.24
ACCGGACT | -0.0693
CGCGTCCC | 0.0398
CTATTTAA | 0.309
CACGCAGA | -0.137
ACGGCGTC | 0.243
AAGCCCGA | 0.0664
ATACGTAT | 0.284
CACGAAGC | 0.311
GCTTCCCC | 0.341
GCCATCCC | -0.173
ATTCTCGG | 0.123
AGTAGCAT | -0.0355
ATGAACAC | 0.0906
TACTGGAA | 0.446
GGCGCCAC | 0.253

Sequence | PBM E-score
AGAAAAAC | 0.134
AGTGGCAC | 0.15
CATTTACG | 0.0351
AGGCGCTA | 0.0978
CCAGGTAA | -0.0543
ACAGCCGC | -0.0946
CGTTGCCA | 0.0696
CGCAGCCG | 0.0939
GGTATTCA | 0.0919
AAAGAGAC | 0.0252
AGAGCGCC | 0.0412
CTAGCATA | 0.017
CACAGGAA | 0.118
ACGTATAA | 0.132
GGACGCCC | 0.441
ACGGTAAG | -0.0708
CTCCGATC | -0.00026
CAGACGCA | 0.175
AGCTTCGG | 0.17
AGAGGATA | -0.0247
AAAAGTGA | 0.0915
GCTTCTAA | 0.116
CCGTCCAA | 0.13
GCCACTAC | 0.305
AGTGGATG | 0.394

Sequence | PBM E-score
CGCAGTTA | 0.15
CAGAACCC | 0.208
GCTGCCAC | 0.301
TCACTAAA | 0.134
ATTAGGAG | 0.26
CCCAATAA | 0.0668
ATGGCGCC | 0.343
AAGATTCC | 0.271
AGGCACCT | 0.16
AAGAAGAG | 0.237
GAGGACAC | -0.225
CGGTTGGA | 0.0351
CGGCGCGC | 0.193
AGAGGTAT | 0.196
AAAAGAGC | -0.0507
CGTATAAA | 0.32
GGAGCCAC | 0.289
GTAAAGAC | -0.129
GGAACCTA | 0.401
AAAATCCG | 0.111
GATACGCA | 0.247
ACGCCCGC | 0.105
TAAGCCGA | -0.177
CACCACTC | 0.134
ACTTCTCG | -0.0046

Sequence | PBM E-score
ATGGATCC | 0.278
AGCATCTG | 0.115
GCAGAGTA | -0.0213
AGAATCTA | 0.219
CAGCGCCA | 0.0174
ACTGGTCC | -0.314
ACAGCCAC | -0.00306
CAAGCAGC | 0.324
AGCATCAA | 0.0409
AGTGCCCA | 0.0254
GCTTCCCA | 0.386
CTGGTTGA | -0.09
AATGCCAC | -0.0507
CCCGAACA | -0.00034
GGGGCACA | -0.0447
AGGCGTAA | 0.0474
ACGAATCT | 0.122
GGCAATGA | -0.202
CCCCAGAA | 0.288
AACATGTG | 0.141
ACCGGAAT | 0.185
CGATCCAA | 0.0146
GATAGGAA | 0.208
CCACCGCC | -0.0958
GAGAACCC | -0.162

Sequence | PBM E-score
CCGTTAGG | 0.0609
ATTCCTGA | 0.299
GTATTTAA | 0.117
ATGTCTAA | -0.0649
CTATCCCA | -0.0348
GCAGCCAC | 0.383
CAGCTCGC | -0.117
CGGGCACA | -0.0928
GACACCTA | 0.0961
CGCTTTCA | -0.00233
AGCTAATA | 0.0193
CCGAATCC | 0.133
AAGCAGCT | 0.33
GTTTACCA | -0.022
GAAGTCAC | 0.00882
AGATTTCG | 0.113
GGGTTCCA | 0.419
TGTAGACA | -0.0678
GGGGACCC | 0.291
AACAGGAT | 0.318
GCAGAAGC | 0.0881
GCGGTTCC | 0.314
ACCGAACG | 0.0306
CCGGCTTA | -0.0254
CGAAGCTA | 0.198

Sequence | PBM E-score
AGAAGAAT | 0.119
AACCAGAG | 0.0777
GGCGCCAA | 0.377
ATAGAAGG | 0.0701
AGTAGACT | -0.048
AAGTGGTG | 0.281
GAAGCCGC | 0.439
CATACCGA | 0.0765
GCCGAGTA | 0.115
CTCGCGCC | -0.166
GAGGAAGA | 0.171
ACTTGACT | -0.0523
AAGATGCG | 0.198
TATGAAAA | 0.131
CACCAGAA | 0.15
AGAGCCAA | -0.13
AAGGAACC | 0.285
CTGCGACA | -0.106
CAACCAAC | -0.102
AGTGGAAC | 0.364
CAACATTG | -0.0426
GGCAACCC | 0.176
AGGGATAT | -0.234
AAATTTGG | 0.301
CCCCCGGC | -0.0149

Sequence | PBM E-score
AGAGCAGG | 0.0116
GGGATCAC | -0.137
ACTGCACA | -0.211
GTCACCAA | 0.0813
CCACCCTC | -0.00165
AAGCTCCG | 0.00534
CCCTTCCG | -0.286
CCCACTAC | 0.187
ACGTAGCC | 0.14
GTACAAAA | -0.0647
GAACCCCC | 0.0349
GCGGACTA | -0.12
CTAGACGC | 0.0428
CGCTGCTA | 0.155
ACGCTAGA | -0.0413
GAATGGCA | -0.0438
AATTCGAT | -0.0107
CAGGATCA | -0.179
GGTGGGGA | 0.345
GGAGCCCA | 0.349
ATCGGGAC | 0.0526
GAAGGGAC | -0.279
